About 79,000 compounds went through this panel and 15% of them were active in at least one assay; those are over-represented in the sample as a whole. Unmarked numbers belong to inactive results. Activity calls are given as the source filed them. No stated cut-off is given here; in the data, active means growth inhibition above about 70%; inactive means the rest.
What was measured:
[1] = NCI Yeast Anticancer Drug Screen. Data for the rad50 strain (AID 155);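 further: 0% = growth of vehicle-only cultures of the same strain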; conditions: S. cerevisiae rad50 strain growth inhibition; at 50.0 µM; stronger effect = higher value
Method in brief: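 Inhibition values express reduced yeast growth in compound-treated cultures relative to vehicle-treated controls.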

[2] = NCI Yeast Anticancer Drug Screen. Data for the mec2-1 strain (AID 157); conditions: S. cerevisiae mec2-1 strain, at 50.0 µM, stronger effect = higher value
Method in brief: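 Yeast mec2-1 mutant treated with compound. Readout: growth inhibition vs vehicle controls.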

[3] = NCI Yeast Anticancer Drug Screen. Data for the sgs1 mgt1 strain (AID 161);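 further: 0% = growth of cultures given vehicle only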; conditions: S. cerevisiae sgs1 mgt1 strain, at 50.0 µM, stronger effect = higher value
Method in brief: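 Test agents were incubated with a DNA-repair-mutant yeast strain. Growth was then read and compared against vehicle-treated controls.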

[4] = NCI Yeast Anticancer Drug Screen. Data for the cln2 rad14 strain (AID 165);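 further: 0% = growth equal to vehicle treated cultures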; conditions: S. cerevisiae cln2 rad14 strain, at 50.0 µM, stronger effect = higher value
Method in brief: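 cln2 rad14 yeast strain; compound exposure; growth inhibition read vs vehicle controls.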

[5] = NCI Yeast Anticancer Drug Screen. Data for the bub3 strain (AID 167); conditions: S. cerevisiae bub3 mutant strain, at 50.0 µM, stronger effect = higher value
Method in brief: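 Steps: expose the mutant yeast strain to compound; grow alongside vehicle-treated cultures; measure growth; express inhibition against the vehicle cultures.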

[6] = NCI Yeast Anticancer Drug Screen. Data for the mlh1 rad18 strain (AID 175); conditions: S. cerevisiae mlh1 rad18 strain growth inhibition; at 50.0 µM; stronger effect = higher value
Method in brief: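 Yeast w/ defined DNA-repair lesions; compound exposure; growth vs vehicle controls → % inhibition.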

| SMILES | growth inhibition [1] | growth inhibition [2] | growth inhibition [3] | growth inhibition [4] | growth inhibition [5] | growth inhibition [6] |
| --- | --- | --- | --- | --- | --- | --- |
| CCOC(=O)c1ccc(N=Nc2ccc(N(CCC#N)CCC#N)cc2C)cc1 | -47.5% | -50.6% | -27.4% | -4.4% | -36.8% | -24.5% |
| O=C(Nc1cccc(Cl)c1)c1ccc(Cl)cc1 | 2.95% | 24.2% | 7.75% | -12.9% | 26.7% | 4.3% |
| CCCCCC(O)c1ccccc1 (centres undefined) | 22.7% | -15.1% | 11.2% | -6.8% | -7.1% | 17.5% |
| O=[N+]([O-])c1ccccc1Sc1ccc2c3c(cccc13)CN(CCCO)C2 | 66.3% | 7.05% | 47.6% | 6.8% | 7.15% | 50.9% |
| CC(=O)Nc1ccc(Cc2[nH]c(=O)[nH]c(=O)c2Br)cc1 | 4.3% | -30.9% | -19.6% | -0.6% | 1.05% | -16.2% |
| COS(=O)(=O)C=C(c1ccccc1)c1ccccc1 | 12.8% | -27.1% | 15.7% | -24.5% | 6.4% | -1.95% |
| CCN(CC)c1ccc2c(c1)Oc1cc(N(CC)CC)ccc1C2c1ccccc1C(=O)O | -10.2% | -32.6% | -1.5% | 13.8% | 3.6% | -3.45% |
| CN(C=C(C#N)C#N)c1ccccc1 | 8.7% | -4.65% | -0.1% | -3.95% | 9.05% | 16.4% |
| O=[N+]([O-])c1ccc(N/N=C/C2CC=CCC2)c([N+](=O)[O-])c1 (centres undefined) | 7% | -6.8% | -8.55% | -13.1% | -5.65% | 5.25% |
| O=C1NC(N2CCCCC2)=N/C1=C\c1ccco1 | -11.8% | 0.2% | 8.35% | 13.7% | -5.65% | -33.8% |
| CC(=O)OC1C(NC(=O)OCc2ccccc2)CC(NC(=O)OCc2ccccc2)C(O)C1O (centres undefined) | 34.4% | -12.5% | 5.4% | -10.1% | -1.9% | 4.9% |
| CN1C/C(=C/c2ccc(N(C)C)cc2)C(=O)/C(=C/c2ccc(N(C)C)cc2)C1 | -2.45% | -6.9% | -16.9% | -5.3% | -3.7% | -18.9% |
| O=c1c2[nH]cnc2ncn1Cc1ccccc1 | 0.95% | 1.35% | 0.3% | -32.5% | -20.6% | -6.25% |
| N#Cc1nc(CC(=O)c2ccncc2)c(CC(=O)c2ccncc2)nc1C#N | 8% | 11.9% | 35.9% | 13.5% | -10.9% | 53.1% |
| CCC1CCC(Cc2ccncc2)CC1 (centres undefined) | 3.65% | -7.4% | -11.9% | -78.9% | 13.4% | -0.9% |
| O=c1[nH]nc(Cc2ccc(Cl)cc2)n1/N=C\CC/C=N\n1c(Cc2ccc(Cl)cc2)n[nH]c1=O | -18.4% | -0.9% | -14.1% | -4.05% | -13.3% | -3% |
| O=C(O)Cn1ccc(=O)c2cc([N+](=O)[O-])ccc21 | 41% | 15.4% | -11.1% | 12.7% | 24.9% | -49% |
| CN(c1ccccc1)c1cc2nc3ccccc3nc2cc1O | 15.3% | 17.4% | 4.3% | 14.3% | 2% | -1.6% |
| CCCCCCCC(C)(O)C#CC(C)(O)CCCCCCC (centres undefined) | 4.35% | -4.15% | 4.85% | -20.6% | 5.05% | 13.3% |
| CCCCCC(=O)NC(=O)Nc1ccccc1OC | -13.6% | -1.05% | -4.35% | -24.1% | 0.65% | -1.55% |

| SMILES | growth inhibition [1] | growth inhibition [2] | growth inhibition [3] | growth inhibition [4] | growth inhibition [5] | growth inhibition [6] |
| --- | --- | --- | --- | --- | --- | --- |
| c1ccc(C2CCN3c4ccc5ccccc5c4NCC23)cc1 (centres undefined) | 36% | 68% | 45.6% | 14.5% | 88.8% (active) | 67.3% |
| COC(=O)C1CC(=O)N(CCCl)C1 (centres undefined) | -5.65% | 5.6% | -23.9% | -18.1% | 11.7% | -10.8% |
| Cc1[nH]c(=O)[nH]c(=O)c1N | 4.8% | -10.4% | -28.9% | -19.4% | -2.9% | 2% |
| C[n+]1ccccc1/C=C/C=C/c1ccccc1 | 0.45% | -13.1% | 1.4% | -17.3% | -6.1% | 1.9% |
| CSC1=C(CCC(C)CCCC(C)CCCC(C)CCCC(C)CCCC(C)CCCC(C)C)C(=O)c2sccc2C1=O (centres undefined) | 15.7% | 13.6% | -1.45% | -17.9% | 11.5% | -5.95% |
| CC(=O)OC1CCC2(C)C(C1)CC(OC(C)=O)C1C2CC(OC(C)=O)C2(C)C(C(C)CC=C(c3ccccc3)c3ccccc3)CCC12 (centres undefined) | 0.1% | 11.6% | -4.1% | -13.7% | -39.9% | 8.45% |
| O=C(O)COc1cc2c(cc1Cc1ccc3c(c1)OCO3)OCO2 | 2.5% | 13.1% | 0.25% | 1.15% | 10.3% | 8.35% |
| CC(=O)/C(=C\n1c(=S)[nH]c2ccc([N+](=O)[O-])cc21)C(=O)Nc1ccccc1C | 2.1% | -44.8% | -5.05% | -2.8% | -20.4% | -7.3% |
| CCC1(C)CC(=O)N(C/C=C(\C)CCC(=O)O)C(=O)C1 | -3.35% | 4.5% | -0.45% | -8.4% | 7% | -7.45% |
| CC(C)=CCc1c(C)c(O)c(C)c(C)c1O | 7.15% | 1.25% | 9.6% | -71.9% | -11.4% | 8.05% |
| CC1=C[P+](c2ccccc2)(c2ccccc2)C=C(C)O1 | 8.9% | 3.55% | 12.6% | 0.65% | 4.5% | 4.25% |
| Cc1cccc(C)c1NC(=O)Nc1cccc(C(F)(F)F)c1 | -16.4% | -29.4% | -14.7% | -22.4% | -8.25% | -17.8% |
| CC1=CC2C3C(=O)OC(=O)C3C1C(Cc1ccccc1)N2C (centres undefined) | 14.5% | -1.85% | 10.6% | 12.9% | -6.55% | 21.5% |
| CC1Cc2ccccc2C2=C3CC=CCC3C3C(=O)OC(=O)C3C21 (centres undefined) | 11.4% | 8.05% | 0.5% | 2.3% | 6.05% | 7.65% |
| c1ccc(CNC(Cc2ccccc2)c2ccc(OCc3ccccc3)cc2)cc1 (centres undefined) | -15.2% | -17.6% | 4% | 11.8% | -10.2% | -10.6% |
| CCCCCCC(=O)C(=O)O | 41.4% | 37.8% | 35.5% | 3.65% | 18.9% | 59.5% |
| C/C=C(\CC)C(C#N)(CC)C(=O)OCC (centres undefined) | 20.9% | -18.4% | -7.5% | -6.25% | -30.3% | -24.8% |
| COc1ccccc1N=Nc1c(-c2ccccc2)nn(C(=O)CC(=O)Nc2cccc(C)c2)c1-c1ccccc1 | 29.1% | 17.5% | 4.9% | 5.65% | 52.5% | 27.3% |
| O=S1(=O)CCC(Br)c2ccccc2C1 (centres undefined) | 6.15% | 21% | -7% | 14.2% | 3.85% | -5.4% |

Reference: PubChem BioAssay (NCI)
